According to PubChem BioAssay (EPA / NIEHS):
Values joined by “and” are separate entries in the source; they are usually repeats but may differ in a detail not shown here. Identical values can stand only once. Results filed as inconclusive are left out. Some compounds were tested as several samples or in several runs, with calls that do not always agree. Active and inactive are the calls of the source. How the source made its calls, unless noted: active means hit-call score of the fitted dose curve at least 0.9, where 1 is the maximum; inconclusive means response in the unintended direction; inactive means score below 0.9.

Assays:
[1] = biological target: Cellular tumor antigen p53 (Homo sapiens) (UniProt P04637); experiment: TOX21_p53_BLA_p2_ratio: Tox21 HCT-116 p53 Agonism Beta-lactamase Assay, Ratio, Phase 2 (AID 2283592)
Sequence of Cellular tumor antigen p53 (Homo sapiens) (P04637 whole entry, looked up): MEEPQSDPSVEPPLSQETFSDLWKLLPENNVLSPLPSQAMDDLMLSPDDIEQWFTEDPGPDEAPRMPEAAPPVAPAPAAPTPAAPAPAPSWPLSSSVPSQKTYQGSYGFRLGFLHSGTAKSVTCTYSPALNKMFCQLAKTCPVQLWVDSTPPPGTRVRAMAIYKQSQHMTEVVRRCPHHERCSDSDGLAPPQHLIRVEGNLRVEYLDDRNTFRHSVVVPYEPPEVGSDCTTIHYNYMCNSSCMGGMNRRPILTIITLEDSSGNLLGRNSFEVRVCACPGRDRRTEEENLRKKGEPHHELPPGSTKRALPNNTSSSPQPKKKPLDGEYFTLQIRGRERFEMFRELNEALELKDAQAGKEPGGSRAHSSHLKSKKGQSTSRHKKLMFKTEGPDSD
Summary of the method: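 An inducible beta-lactamase reporter in HCT116 cells signals p53 pathway activation. After 16 h chemical exposure at 37C, cells load CCF4-AM substrate for 2 h at room temperature; activity is the cleaved/uncleaved emission ratio relative to DMSO.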

[2] = biological target: Cellular tumor antigen p53 (Homo sapiens) (UniProt P04637); experiment: TOX21_p53_BLA_p3_ratio: Tox21 HCT-116 p53 Agonism Beta-lactamase Assay, Ratio, Phase 3 (AID 2283596)
Summary of the method: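 HCT116 p53-bla cells (4000/well) given compound in DMSO (217-fold dilution) after 5 h, incubated 16 h at 37C. CCF4-AM substrate 2 h at room temperature; 460/530 nm emission ratio, gain fitted against DMSO.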

[3] = TOX21_p53_BLA_p4_viability: Viability Assessment in the Tox21 HCT-116 p53 Agonism Beta-lactamase Assay, Phase 4 (AID 2283597);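 further: hits lower the luminescence signal meaning cytotoxicity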
Summary of the method: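 Compound exposure of HCT116 cells lasts 16 h at 37C, 5% CO2, with DMSO stocks diluted 217-fold. Cellular ATP is then quantified by CellTiter-Glo luminescence after 30 min at room temperature.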

[4] = biological target: Cellular tumor antigen p53 (Homo sapiens) (UniProt P04637); experiment: TOX21_p53_BLA_p5_ratio: Tox21 HCT-116 p53 Agonism Beta-lactamase Assay, Ratio, Phase 5 (AID 2283599)
Summary of the method: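 Beta-lactamase reporter ratio (blue 460 nm over green 530 nm, 405 nm excitation) after 2 h CCF4-AM loading, in HCT-116 cells exposed 16 h at 37 C to compounds pinned at 217-fold dilution. Increases relative to DMSO baseline scored.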

[5] = TOX21_p53_BLA_p5_viability: Viability Assessment in the Tox21 HCT-116 p53 Agonism Beta-lactamase Assay, Phase 5 (AID 2283600)
Summary of the method: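 Counter-readout for cytotoxicity: ATP-dependent luminescence from CellTiter-Glo, read in the beta-lactamase wells after 30 min at RT, following a 16 h compound exposure at 37C.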

[6] = biological target: Cellular tumor antigen p53 (Homo sapiens) (UniProt P04637); experiment: TOX21_p53_BLA_p4_ratio: Tox21 HCT-116 p53 Agonism Beta-lactamase Assay, Ratio, Phase 4 (AID 2283601)
Summary of the method: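 Signal is the blue/green (460nm/530nm) ratio of cleaved versus uncleaved CCF4-AM substrate, read after 2 h substrate loading. Cells were HCT116 carrying the p53-responsive beta-lactamase reporter, dosed 16 h at 37C, 5% CO2; CellTiter-Glo measured in parallel.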

PGR (gene 5241) [7] = biological target: PGR (gene 5241) (UniProt P06401); experiment: TOX21_PR_BLA_Followup_Agonist_ratio: Tox21 HEK293 Progesterone Receptor (PR) Agonism Beta-lactamase Follow-Up Assay, Ratio (AID 2283933)
Sequence of PGR (gene 5241) (P06401 whole entry, looked up): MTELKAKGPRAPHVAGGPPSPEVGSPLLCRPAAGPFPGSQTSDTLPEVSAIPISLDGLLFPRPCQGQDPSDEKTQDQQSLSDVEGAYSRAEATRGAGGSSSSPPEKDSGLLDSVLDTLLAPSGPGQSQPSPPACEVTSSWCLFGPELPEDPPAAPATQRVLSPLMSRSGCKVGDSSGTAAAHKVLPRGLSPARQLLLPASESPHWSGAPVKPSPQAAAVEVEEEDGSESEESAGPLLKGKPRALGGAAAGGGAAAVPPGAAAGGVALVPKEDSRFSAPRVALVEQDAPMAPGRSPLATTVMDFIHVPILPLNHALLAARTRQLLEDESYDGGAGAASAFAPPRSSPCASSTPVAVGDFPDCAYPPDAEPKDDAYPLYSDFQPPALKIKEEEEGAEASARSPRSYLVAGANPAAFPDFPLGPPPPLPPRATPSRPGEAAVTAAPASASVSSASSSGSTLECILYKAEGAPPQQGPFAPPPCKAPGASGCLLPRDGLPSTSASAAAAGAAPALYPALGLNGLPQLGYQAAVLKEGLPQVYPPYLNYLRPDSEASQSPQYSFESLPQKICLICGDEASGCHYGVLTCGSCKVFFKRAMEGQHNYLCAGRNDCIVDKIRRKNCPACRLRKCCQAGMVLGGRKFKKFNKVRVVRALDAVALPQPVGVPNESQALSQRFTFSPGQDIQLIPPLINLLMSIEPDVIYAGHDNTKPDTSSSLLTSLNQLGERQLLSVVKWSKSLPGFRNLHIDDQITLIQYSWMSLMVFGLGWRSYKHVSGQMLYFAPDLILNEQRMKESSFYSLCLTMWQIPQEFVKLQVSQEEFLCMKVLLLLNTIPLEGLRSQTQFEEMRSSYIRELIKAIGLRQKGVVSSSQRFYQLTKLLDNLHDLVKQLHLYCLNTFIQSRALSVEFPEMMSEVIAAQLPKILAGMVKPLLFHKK
Summary of the method: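 PR-UAS-bla HEK293T cells in medium with 2% charcoal-stripped FBS were dosed after 6 h plating and incubated 16 h at 37C. LiveBLAzer FRET substrate was added for 2 h at room temperature. Cleaved/uncleaved substrate ratio fitted against DMSO; CellTiter-Glo viability run in the same wells.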

PGR (gene 5241) [8] = biological target: PGR (gene 5241) (UniProt P06401); experiment: TOX21_PR_BLA_Followup_Antagonist_ratio: Tox21 HEK293 Progesterone Receptor (PR) Antagonism Beta-lactamase Follow-Up Assay, Ratio (AID 2283934)
Summary of the method: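 PR-UAS-bla HEK293T cells, 3,000/well in 2% charcoal-stripped FBS, given compound plus 1nM R5020 agonist for 16 hr at 37C. Beta-lactamase FRET substrate 2 hours, ratio cleaved/uncleaved fluorescence; viability by CellTiter-Glo in same wells.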

[9] = TOX21_PR_BLA_Followup_Agonist_viability: Viability Assessment in the Tox21 HEK293 Progesterone Receptor (PR) Agonism Beta-lactamase Follow-Up Assay (AID 2283935);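 further: signal loss means lower viability so actives are cytotoxic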
Summary of the method: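 PR-UAS-bla HEK293T cells in 2% charcoal-stripped FBS medium, plated 6 hr before compound addition, exposed 16 hr at 37C. Viability read by CellTiter-Glo ATP luminescence after 30 min at room temperature, in the same wells as the beta-lactamase readout.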

[10] = TOX21_PR_BLA_Followup_Antagonist_viability: Viability Assessment in the Tox21 HEK293 Progesterone Receptor (PR) Antagonism Beta-lactamase Follow-Up Assay (AID 2283936);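 further: hits lower the luminescence signal meaning cytotoxicity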
Summary of the method: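 PR-UAS-bla HEK293T cells (3,000/well, 2% charcoal-stripped FBS) given compound plus R5020 agonist, 16 h at 37C. CellTiter-Glo added after bla read, 30 min at room temperature; luminescence loss indicates cytotoxicity.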

PGR (gene 5241) [11] = biological target: PGR (gene 5241) (UniProt P06401); experiment: TOX21_PR_LUC_Followup_Agonist: Tox21 HEK293 Progesterone Receptor (PR) Agonism Luciferase Follow-Up Assay (AID 2283937; active means hit-call score of the fitted dose curve at least 0.9, where 1 is the maximum; inactive means score below 0.9)
Summary of the method: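 HEK293-PR-A-luc cells, conditioned 5 days in 10% charcoal-stripped FBS medium, seeded 3,000/well for 5 h, then compound-treated 16 h at 37C. ONE-Glo luminescence read after 30 min at room temperature; gain of signal versus DMSO.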

PGR (gene 5241) [12] = biological target: PGR (gene 5241) (UniProt P06401); experiment: TOX21_PR_LUC_Followup_Antagonist: Tox21 HEK293 Progesterone Receptor (PR) Antagonism Luciferase Follow-Up Assay (AID 2283938);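 further: curve fitted upward as signal gain over DMSO baseline despite antagonist label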
Summary of the method: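 A follow-up to the PR bla screen using HEK293-PR-A-luc cells, multiplexed with cell viability to flag cytotoxicity. Reporter luminescence after 16 h compound exposure was analysed relative to DMSO.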

[13] = TOX21_PR_LUC_Followup_Antagonist_viability: Viability Assessment in the Tox21 HEK293 Progesterone Receptor (PR) Antagonism Luciferase Follow-Up Assay (AID 2283940)
Summary of the method: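 HEK293-PR-A-luc cells kept in charcoal-stripped FBS medium were plated 5 h before compound addition, then exposed 16 h at 37C; viability read as cellular ATP by luciferase luminescence, loss of signal indicating cytotoxicity.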

[14] = TOX21_PR_LUC_Followup_Agonist_viability: Viability Assessment in the Tox21 HEK293 Progesterone Receptor (PR) Agonism Luciferase Follow-Up Assay (AID 2283941);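 further: loss of signal means cytotoxicity so actives lower viability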
Summary of the method: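 HEK293-PR-A-luc cells, kept in 10% charcoal-stripped FBS medium, were treated with compounds for 16 h at 37C. Viability read as cellular ATP by luciferase-coupled luminescence; loss of signal indicates cytotoxicity.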

[15] = TOX21_p53_BLA_p3_viability: Viability Assessment in the Tox21 HCT-116 p53 Agonism Beta-lactamase Assay, Phase 3 (AID 2283593)
Summary of the method: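 Cellular ATP was quantified by CellTiter-Glo luminescence, read after 30 min at room temperature. Beforehand, HCT116 cells (4000/well) received compound 5 h post-seeding, 217-fold diluted from DMSO, then incubated 16 h at 37C.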

[16] = CCTE_Harrill_HTTr_Apoptosis_MCF7: CCTE's 6-hour Apoptosis Assessment for the High-Throughput Transcriptomics (HTTr) Platform, in MCF-7 cells cultured in DMEM + 10% fetal bovine serum, Harrill Lab (AID 2284011; active means hit-call score of the fitted dose curve at least 0.9, where 1 is the maximum; inactive means score below 0.9)
Summary of the method: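 Cells are dosed with test chemicals at eight concentrations and imaged 6 hours later for caspase-3/7 activity using a green fluorogenic detection reagent. Activity is fitted in both directions against DMSO controls.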

Measured: AC50

C#C[C@]1(O)CC[C@H]2[C@@H]3CCC4=CC(=O)CCC4=C3C=C[C@@]21CC
active: PGR (gene 5241) [7] 0.144 µM | PGR (gene 5241) [11] 0.00156 µM
not listed: [15] | [16]
inactive: all other assays above

CCCCCCCCCCCCCCCCn1cc[n+](C)c1
active: [1] 51.5 µM and 29.9 µM and 17.5 µM | [2] 9.54 µM | [4] 78.3 µM and 41.3 µM | [6] 71.6 µM and 77.7 µM and 60.1 µM
inactive: [2] | [4] | [6]

N#CC(Cl)Cl
inactive: [1] | [2] | [3] | [4] | [5] | [6]

CC(=O)OCC1=C(C(=O)O)N2C(=O)[C@@H](N)[C@H]2SC1
inactive: [1] | [15] | [4]

C[C@H]1CCC[C@H](O)CCCCCc2cc(O)cc(O)c2C(=O)O1
active: [2] 74.2 µM | PGR (gene 5241) [8] 4.51 µM | PGR (gene 5241) [12] 10.1 µM
inactive: [1] | [2] | [5] | [6] | [9] | [10] | [13] | [14]

c1ccc2c(c1)Sc1ccccc1N2C[C@@H]1CN2CCC1CC2
active: [6] 43.6 µM
inactive: [1] | [2] | [3] | [4]

Nc1cc(Cl)ccc1O
inactive: [3] | [5]
active: [1] 49.9 µM | [2] 59.7 µM | [4] 62.6 µM | [6] 54.8 µM

Clc1cc(Cl)c(-c2cc(Cl)c(Cl)cc2Cl)cc1Cl
inactive: [1] | [15] | [4] | [5] | [6]

Clc1cccc(N2CCNCC2)c1
inactive: [1] | [2] | [3] | [4]

CC(C)NCC(O)c1ccccc1Cl (stereo not given)
inactive: [1] | [2]

C=C(C#N)CCC#N
inactive: [1] | [15] | [4] | [6]

ClC=C(Cl)Cl
inactive: [1] | [2] | [3] | [4] | [6]

BrC(Br)Br
inactive: [1] | [2] | [3] | [4] | [5] | [6] | [16]

C(COCC1CO1)OCC1CO1 (stereo not given)
inactive: [1] | [2] | [3] | [4] | [5] | [6]

Cn1c(CCCC(=O)O)nc2cc(N(CCCl)CCCl)ccc21
inactive: [3]
active: [1] 27.1 µM | [2] 31.3 µM | [4] 33.1 µM | [6] 32.4 µM
